Results published in the supplement of paper PMC11732987, “Enantioselective OTUD7B fragment discovery through chemoproteomics screening and high-throughput optimisation” (Communications Chemistry, 2025).

What was measured:
Assay in all cases: log2 ratio of Biotin-Ahx-Ub-VS probe labelling (fragment/DMSO); higher = less target engagement (more negative = stronger competition), active = hit call of the paper (q ≤ 0.05, log2 ratio ≤ -1)
Settings in all cases: compound concentration: 200 uM; treatment time: 3 h
USP42 = biological target: T1, USP42 (UniProt Q9H9J4)
T1 sequence (whole entry): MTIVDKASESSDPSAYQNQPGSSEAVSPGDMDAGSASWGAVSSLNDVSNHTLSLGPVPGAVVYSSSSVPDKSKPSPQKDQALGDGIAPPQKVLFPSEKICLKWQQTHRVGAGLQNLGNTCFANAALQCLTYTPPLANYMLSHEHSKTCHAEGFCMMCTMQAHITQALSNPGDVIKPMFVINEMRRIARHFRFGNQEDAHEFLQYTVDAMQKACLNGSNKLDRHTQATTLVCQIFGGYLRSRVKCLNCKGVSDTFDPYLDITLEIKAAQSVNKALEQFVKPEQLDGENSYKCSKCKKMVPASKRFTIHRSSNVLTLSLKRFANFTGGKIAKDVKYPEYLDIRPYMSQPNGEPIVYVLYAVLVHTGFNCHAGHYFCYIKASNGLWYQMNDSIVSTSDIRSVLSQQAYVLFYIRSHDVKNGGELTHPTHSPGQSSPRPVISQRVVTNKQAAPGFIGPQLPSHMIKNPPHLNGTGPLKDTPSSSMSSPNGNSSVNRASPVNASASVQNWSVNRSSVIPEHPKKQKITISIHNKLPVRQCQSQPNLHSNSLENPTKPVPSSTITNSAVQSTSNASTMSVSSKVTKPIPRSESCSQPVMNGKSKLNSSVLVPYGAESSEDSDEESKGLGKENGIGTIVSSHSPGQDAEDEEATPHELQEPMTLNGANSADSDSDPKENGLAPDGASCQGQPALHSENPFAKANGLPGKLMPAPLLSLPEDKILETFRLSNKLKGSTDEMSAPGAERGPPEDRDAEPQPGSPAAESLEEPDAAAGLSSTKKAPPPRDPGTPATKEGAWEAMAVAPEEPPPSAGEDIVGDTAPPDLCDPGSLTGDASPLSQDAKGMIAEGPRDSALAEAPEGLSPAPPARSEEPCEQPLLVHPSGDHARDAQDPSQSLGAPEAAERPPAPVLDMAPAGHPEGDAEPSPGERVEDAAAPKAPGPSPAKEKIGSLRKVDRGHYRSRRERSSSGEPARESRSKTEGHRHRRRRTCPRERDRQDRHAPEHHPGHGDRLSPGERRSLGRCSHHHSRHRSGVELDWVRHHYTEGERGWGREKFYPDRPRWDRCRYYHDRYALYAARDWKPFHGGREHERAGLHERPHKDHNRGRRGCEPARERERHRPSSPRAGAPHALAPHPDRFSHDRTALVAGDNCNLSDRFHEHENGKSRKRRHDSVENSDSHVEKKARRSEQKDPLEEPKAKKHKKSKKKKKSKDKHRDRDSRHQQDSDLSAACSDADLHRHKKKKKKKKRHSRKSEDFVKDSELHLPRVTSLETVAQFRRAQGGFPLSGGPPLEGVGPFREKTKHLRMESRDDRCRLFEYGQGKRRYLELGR
How it was run: (§1)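 Fragment (200 µM) or vehicle was incubated for 3 h with triplicate HEK293T lysate samples of 495 µg, which were then treated with Biotin-Ahx-Ub-VS at 0.5 µM final for 1 h. Labelled DUBs were enriched on NeutrAvidin, digested with LysC and trypsin, and analysed by diaPASEF LC-MS/MS. Values are average log2 fragment/vehicle ratios from an unpaired t-test on global-median-normalised Spectronaut label-free quantities, using proteins with ≥2 unique peptides.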

USP46 = USP46 (UniProt P62068)
How it was run: as §1

USP47 = biological target: T2, USP47 (UniProt Q96K76)
T2 sequence (whole entry): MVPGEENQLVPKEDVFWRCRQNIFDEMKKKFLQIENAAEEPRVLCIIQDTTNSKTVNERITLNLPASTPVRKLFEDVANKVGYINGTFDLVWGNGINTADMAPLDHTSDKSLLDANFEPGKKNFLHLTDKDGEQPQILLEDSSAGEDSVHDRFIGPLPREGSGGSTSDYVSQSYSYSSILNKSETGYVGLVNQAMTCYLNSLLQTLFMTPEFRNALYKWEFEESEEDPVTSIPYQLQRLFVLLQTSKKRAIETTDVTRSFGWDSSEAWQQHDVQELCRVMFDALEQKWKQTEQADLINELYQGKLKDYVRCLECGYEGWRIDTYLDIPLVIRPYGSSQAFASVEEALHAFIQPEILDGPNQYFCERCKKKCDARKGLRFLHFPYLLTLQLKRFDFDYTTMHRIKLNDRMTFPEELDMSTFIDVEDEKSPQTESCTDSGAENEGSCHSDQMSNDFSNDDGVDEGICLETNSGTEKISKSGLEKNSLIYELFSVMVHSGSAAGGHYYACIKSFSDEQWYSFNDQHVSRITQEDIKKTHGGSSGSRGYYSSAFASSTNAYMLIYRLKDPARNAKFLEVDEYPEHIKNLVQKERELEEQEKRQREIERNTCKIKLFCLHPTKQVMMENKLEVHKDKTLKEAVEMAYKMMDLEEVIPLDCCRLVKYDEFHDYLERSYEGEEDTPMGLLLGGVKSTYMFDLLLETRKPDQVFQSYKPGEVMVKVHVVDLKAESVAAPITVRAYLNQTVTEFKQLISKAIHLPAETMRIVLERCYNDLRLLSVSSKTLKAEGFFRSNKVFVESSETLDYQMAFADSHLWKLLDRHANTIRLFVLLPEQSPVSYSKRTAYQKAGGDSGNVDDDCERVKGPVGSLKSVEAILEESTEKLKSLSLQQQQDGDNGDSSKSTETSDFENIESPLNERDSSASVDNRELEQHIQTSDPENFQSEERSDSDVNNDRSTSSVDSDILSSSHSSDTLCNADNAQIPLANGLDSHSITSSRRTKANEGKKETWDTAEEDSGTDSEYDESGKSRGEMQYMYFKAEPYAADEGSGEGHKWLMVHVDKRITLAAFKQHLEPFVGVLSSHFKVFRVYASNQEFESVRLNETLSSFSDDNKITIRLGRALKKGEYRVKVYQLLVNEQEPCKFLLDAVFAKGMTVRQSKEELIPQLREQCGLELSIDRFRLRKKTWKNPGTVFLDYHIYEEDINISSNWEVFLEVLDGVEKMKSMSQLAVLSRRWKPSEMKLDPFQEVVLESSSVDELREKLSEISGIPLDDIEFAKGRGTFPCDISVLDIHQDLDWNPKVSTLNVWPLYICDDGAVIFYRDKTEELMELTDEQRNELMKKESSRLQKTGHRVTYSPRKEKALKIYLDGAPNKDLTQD
How it was run: as §1

USP48 = biological target: T3, USP48 (UniProt Q86UV5)
T3 sequence (whole entry): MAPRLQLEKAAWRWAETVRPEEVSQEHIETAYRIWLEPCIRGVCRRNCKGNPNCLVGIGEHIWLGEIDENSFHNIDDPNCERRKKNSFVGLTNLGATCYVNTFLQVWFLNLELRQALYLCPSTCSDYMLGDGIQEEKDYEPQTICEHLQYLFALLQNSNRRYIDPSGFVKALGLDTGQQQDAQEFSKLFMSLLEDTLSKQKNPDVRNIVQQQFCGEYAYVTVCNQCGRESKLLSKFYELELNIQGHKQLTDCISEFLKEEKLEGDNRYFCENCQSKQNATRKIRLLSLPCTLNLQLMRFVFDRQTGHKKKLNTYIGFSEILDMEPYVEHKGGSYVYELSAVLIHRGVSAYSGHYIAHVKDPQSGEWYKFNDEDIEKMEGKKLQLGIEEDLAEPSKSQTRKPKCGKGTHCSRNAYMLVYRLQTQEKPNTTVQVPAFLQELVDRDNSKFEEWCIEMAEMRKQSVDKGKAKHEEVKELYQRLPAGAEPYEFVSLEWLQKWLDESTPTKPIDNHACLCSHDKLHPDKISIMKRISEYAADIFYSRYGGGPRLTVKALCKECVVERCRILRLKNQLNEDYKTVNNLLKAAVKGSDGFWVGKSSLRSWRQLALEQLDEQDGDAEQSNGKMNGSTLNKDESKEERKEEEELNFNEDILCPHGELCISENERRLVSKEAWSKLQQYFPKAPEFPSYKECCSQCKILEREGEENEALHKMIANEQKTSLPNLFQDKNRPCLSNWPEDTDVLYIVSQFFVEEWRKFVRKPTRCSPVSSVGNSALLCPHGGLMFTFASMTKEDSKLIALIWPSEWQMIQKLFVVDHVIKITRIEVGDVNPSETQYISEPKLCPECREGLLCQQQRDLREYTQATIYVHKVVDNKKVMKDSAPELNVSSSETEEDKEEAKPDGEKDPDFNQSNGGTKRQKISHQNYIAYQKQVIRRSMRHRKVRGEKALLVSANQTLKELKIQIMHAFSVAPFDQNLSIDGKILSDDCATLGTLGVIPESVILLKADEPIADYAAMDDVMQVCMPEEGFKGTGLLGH
How it was run: as §1

USP5 = biological target: T4, USP5 (UniProt P45974)
T4 sequence (whole entry): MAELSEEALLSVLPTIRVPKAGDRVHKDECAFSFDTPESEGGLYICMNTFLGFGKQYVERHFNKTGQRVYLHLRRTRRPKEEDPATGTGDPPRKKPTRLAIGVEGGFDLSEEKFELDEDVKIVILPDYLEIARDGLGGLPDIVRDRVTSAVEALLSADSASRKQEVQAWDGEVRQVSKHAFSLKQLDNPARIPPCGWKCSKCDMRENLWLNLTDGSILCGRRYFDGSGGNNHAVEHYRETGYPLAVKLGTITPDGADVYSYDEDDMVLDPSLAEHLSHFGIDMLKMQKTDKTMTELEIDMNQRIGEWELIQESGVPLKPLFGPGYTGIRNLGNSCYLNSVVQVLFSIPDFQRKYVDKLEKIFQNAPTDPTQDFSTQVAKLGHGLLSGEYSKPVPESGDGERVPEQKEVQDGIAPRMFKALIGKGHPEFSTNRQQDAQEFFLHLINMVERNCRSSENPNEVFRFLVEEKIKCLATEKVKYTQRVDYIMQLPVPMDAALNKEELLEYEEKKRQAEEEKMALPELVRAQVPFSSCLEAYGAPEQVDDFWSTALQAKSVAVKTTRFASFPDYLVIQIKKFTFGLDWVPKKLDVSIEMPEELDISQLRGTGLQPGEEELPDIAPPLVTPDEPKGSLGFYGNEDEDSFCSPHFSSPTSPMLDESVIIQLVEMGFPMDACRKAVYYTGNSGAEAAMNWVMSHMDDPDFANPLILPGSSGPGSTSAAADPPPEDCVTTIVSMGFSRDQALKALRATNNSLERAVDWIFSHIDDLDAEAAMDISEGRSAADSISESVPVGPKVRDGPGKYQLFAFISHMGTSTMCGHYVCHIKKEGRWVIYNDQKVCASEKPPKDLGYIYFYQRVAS
How it was run: as §1

USP54 = USP54 (UniProt Q70EL1)
How it was run: as §1

USP7 = USP7 (UniProt Q93009)
How it was run: as §1

USP8 = biological target: T5, USP8 (UniProt P40818)
T5 sequence (whole entry): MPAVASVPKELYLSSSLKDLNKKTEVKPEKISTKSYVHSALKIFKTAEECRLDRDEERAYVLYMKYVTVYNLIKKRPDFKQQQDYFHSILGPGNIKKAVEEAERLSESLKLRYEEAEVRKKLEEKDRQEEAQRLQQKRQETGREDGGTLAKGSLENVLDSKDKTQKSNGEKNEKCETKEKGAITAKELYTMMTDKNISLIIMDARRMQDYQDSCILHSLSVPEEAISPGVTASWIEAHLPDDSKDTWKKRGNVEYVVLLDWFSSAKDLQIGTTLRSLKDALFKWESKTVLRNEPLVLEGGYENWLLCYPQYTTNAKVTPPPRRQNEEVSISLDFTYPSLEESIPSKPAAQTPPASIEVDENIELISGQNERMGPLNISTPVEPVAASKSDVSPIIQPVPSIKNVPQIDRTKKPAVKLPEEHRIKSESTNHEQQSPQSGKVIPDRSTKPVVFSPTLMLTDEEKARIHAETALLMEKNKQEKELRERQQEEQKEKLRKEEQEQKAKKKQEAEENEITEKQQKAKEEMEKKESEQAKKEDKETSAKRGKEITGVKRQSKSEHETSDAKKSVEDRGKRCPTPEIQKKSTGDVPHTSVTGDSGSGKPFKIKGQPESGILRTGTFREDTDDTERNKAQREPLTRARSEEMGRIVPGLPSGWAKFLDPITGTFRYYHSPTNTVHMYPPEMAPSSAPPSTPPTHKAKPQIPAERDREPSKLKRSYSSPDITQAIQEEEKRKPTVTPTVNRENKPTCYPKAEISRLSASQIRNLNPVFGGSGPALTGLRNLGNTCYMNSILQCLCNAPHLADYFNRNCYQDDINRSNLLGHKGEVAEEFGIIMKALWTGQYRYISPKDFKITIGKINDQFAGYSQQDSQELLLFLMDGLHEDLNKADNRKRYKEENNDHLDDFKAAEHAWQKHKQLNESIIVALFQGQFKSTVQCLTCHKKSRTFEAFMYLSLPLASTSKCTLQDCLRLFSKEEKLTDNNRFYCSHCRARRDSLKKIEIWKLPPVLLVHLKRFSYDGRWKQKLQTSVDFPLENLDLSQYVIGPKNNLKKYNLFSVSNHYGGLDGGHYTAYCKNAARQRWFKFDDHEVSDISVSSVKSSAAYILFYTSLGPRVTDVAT
How it was run: as §1

Measured: log2 ratio of Biotin-Ahx-Ub-VS probe labelling

Chain of USP7 (Q93009 whole entry, looked up): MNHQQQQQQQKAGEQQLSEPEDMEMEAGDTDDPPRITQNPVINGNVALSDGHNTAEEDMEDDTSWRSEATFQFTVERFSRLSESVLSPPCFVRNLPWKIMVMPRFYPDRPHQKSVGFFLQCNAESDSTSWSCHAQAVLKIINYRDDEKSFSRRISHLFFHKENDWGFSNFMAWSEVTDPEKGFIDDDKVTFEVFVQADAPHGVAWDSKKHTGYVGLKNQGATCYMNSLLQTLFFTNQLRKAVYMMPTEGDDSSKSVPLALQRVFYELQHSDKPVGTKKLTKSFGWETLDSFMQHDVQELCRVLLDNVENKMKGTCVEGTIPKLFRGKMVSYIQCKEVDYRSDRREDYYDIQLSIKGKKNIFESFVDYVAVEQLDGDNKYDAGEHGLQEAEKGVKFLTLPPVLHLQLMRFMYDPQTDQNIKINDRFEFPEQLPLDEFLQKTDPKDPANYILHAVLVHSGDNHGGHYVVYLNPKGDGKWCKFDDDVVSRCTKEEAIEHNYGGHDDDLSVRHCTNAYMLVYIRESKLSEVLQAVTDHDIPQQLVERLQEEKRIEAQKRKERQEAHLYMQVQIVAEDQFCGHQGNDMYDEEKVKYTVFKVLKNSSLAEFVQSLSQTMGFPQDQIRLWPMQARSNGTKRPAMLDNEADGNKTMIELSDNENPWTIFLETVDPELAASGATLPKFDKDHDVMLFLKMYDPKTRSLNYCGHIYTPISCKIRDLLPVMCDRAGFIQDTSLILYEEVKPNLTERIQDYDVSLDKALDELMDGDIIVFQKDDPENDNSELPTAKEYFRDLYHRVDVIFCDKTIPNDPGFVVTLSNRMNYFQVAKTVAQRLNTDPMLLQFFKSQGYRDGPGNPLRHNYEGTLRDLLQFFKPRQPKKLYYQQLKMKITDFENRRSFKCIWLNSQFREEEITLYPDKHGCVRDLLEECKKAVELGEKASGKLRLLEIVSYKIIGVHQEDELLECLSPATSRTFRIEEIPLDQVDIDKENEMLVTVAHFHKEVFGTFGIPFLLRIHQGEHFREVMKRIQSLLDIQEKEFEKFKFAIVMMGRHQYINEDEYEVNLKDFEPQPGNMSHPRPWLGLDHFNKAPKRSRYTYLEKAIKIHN
Chain of USP54 (Q70EL1 whole entry): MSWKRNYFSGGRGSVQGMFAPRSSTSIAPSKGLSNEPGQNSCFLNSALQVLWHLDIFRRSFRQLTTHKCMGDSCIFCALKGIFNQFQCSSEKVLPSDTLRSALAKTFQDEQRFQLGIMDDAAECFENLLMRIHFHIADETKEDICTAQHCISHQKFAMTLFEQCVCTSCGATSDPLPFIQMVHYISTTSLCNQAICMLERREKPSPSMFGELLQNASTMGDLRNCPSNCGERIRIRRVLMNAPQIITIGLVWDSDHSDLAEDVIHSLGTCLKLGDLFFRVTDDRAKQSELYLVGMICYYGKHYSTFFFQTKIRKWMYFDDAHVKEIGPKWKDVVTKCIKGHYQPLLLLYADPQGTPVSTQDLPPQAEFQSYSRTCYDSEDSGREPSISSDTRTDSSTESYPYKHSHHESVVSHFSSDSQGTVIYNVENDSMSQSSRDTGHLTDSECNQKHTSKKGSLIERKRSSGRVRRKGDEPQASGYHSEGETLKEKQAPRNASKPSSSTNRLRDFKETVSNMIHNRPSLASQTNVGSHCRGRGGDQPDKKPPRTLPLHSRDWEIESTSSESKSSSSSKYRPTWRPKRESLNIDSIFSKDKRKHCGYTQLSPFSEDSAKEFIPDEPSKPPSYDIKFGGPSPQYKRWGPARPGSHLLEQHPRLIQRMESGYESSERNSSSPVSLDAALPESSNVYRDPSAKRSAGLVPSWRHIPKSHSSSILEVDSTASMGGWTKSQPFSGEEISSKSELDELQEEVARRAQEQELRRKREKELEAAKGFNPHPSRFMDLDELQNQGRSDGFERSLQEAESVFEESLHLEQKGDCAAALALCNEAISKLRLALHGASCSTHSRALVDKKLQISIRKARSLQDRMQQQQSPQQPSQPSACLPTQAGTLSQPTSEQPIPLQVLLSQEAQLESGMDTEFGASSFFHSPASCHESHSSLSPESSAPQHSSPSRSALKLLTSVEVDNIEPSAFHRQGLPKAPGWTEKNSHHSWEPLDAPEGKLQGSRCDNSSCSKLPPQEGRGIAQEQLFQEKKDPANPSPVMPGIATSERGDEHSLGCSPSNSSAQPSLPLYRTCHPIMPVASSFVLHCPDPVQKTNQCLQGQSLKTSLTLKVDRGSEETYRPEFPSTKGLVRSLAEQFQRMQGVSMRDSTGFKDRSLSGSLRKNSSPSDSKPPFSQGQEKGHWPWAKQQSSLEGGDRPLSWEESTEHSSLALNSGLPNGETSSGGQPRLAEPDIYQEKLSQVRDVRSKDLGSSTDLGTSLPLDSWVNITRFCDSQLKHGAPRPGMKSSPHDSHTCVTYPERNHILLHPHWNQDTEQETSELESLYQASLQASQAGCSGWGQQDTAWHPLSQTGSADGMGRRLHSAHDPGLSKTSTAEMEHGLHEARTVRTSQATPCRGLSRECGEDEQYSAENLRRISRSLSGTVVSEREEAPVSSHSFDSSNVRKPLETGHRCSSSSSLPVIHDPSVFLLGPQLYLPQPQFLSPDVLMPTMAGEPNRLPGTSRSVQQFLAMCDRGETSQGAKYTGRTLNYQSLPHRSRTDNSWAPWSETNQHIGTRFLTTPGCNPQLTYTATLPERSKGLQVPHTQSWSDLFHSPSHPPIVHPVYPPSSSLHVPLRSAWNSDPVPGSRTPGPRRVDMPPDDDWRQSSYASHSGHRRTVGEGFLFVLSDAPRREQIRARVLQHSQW
Chain of USP46 (P62068 whole entry): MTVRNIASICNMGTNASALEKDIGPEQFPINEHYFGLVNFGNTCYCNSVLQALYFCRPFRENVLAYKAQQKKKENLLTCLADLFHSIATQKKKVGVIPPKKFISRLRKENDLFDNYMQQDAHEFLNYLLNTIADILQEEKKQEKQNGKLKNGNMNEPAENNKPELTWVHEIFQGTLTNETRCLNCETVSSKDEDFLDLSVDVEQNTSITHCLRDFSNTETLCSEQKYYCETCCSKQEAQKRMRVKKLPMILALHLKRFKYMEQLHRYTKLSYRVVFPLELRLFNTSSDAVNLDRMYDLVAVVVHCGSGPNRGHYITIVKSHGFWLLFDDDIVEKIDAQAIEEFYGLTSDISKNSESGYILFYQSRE

Cl.Cn1ncc2c1CC(NC(=O)CCl)CC2 (stereo not drawn)
inactive: USP42 0.421 | USP46 0.116 | USP47 0.118 | USP48 0.191 | USP5 0.0298 | USP54 -0.146 | USP7 -0.063 | USP8 -0.0427
